What all share (format): functional
For assay [1], the system named is Plasmodium falciparum. As to the kind of experiment: GSK_TCMDC: Inhibition of Plasmodium falciparum 3D7 in whole red blood cells, using parasite LDH activity as an index of growth. Test compounds present at 2uM.
Assay [2] concerns Plasmodium falciparum. As to the kind of experiment: GSK_TCMDC: Inhibition of Plasmodium falciparum Dd2 in whole red blood cells, using parasite LDH activity as an index of growth. Test compounds present at 2uM.
Another assay relates to HepG2. As to the kind of experiment: GSK_TCMDC: Percent inhibition of human HepG2 cell line. Test compounds present at 10uM.

Data on 28 compounds can be found in ChEMBL document CHEMBL1157539, “Thousands of chemical starting points for antimalarial lead identification” (Nature, 2010).

`O=C(Nc1ccc(OC2CCN(Cc3ccccc3)C2)c(Cl)c1)c1cccs1.O=C(O)C(F)(F)F` (centres undefined): the Inhibition (as a rule, the drop in the measured response relative to a control, in per cent) in the assay with Plasmodium falciparum [1] stood at 97%; with Plasmodium falciparum [2], 96%; in the assay on HepG2, 13%.
`OCc1c(Cl)cc(Cl)cc1CNCCCNc1nc2ccccc2[nH]1`: the figures for the Inhibition in the assay on Plasmodium falciparum [1], with Plasmodium falciparum [2] and with HepG2 were 100%, 2% and 0%, respectively.
Take `CCn1c(C=Cc2cc(Br)ccc2O)nc2ccccc2c1=O`: the Inhibition came to 95% in the assay with Plasmodium falciparum [1], 95% with Plasmodium falciparum [2] and 6% with HepG2.
`COc1cc2c(c(OC)c1[N+](=O)[O-])C=CC1(O2)N(C)c2ccc([N+](=O)[O-])cc2C1(C)C` (centres undefined): the Inhibition with Plasmodium falciparum [1] turned out to be 92%; in the assay on Plasmodium falciparum [2], 89%; in the assay on HepG2 it was 0%.
In the same order, the values of `O=C(Nc1ccc(Cl)cc1)Nc1cccc(-c2ccc(-c3nc4ccccc4[nH]3)cc2)c1` are 87%, 6% and 19%.
As to `c1ccc(-c2[nH]c3ccccc3c2CN2CCC(N3CCCCC3)CC2)nc1`, the Inhibition is 100% in the assay with Plasmodium falciparum [1], 82% in the assay on Plasmodium falciparum [2] and 13% in the assay with HepG2.
Take `Cc1cc(=NN=Cc2ccc(F)cc2)c2cc(C(F)(F)F)ccc2[nH]1`: the Inhibition is 100% in the assay on Plasmodium falciparum [1], 99% in the assay on Plasmodium falciparum [2] and 2% in the assay with HepG2.
For `COc1cccc(OC)c1-c1ccccc1NC(=O)N1CCCc2cc(C)ccc21` the same measures were 82%, 84% and 51%.
In the case of `CCCNc1ccc2nccc(CCN3CCC(NCc4ccc5c(n4)NC(=O)CS5)CC3)c2n1`, the Inhibition in the assay on Plasmodium falciparum [1] worked out at 100%; in the assay on Plasmodium falciparum [2], 0%; with HepG2, 24%.
For `O=C(NCCCCCN1CCC(c2c[nH]c3ccccc23)CC1)Nc1cccc(I)c1`, the figures for the Inhibition in the assay on Plasmodium falciparum [1], with Plasmodium falciparum [2] and with HepG2 were 99%, 11% and 70%, respectively.
In the same order, the values of `NC1CCCN(Cc2ccc(-c3cccc(-c4nc5cc(F)ccc5[nH]4)c3)cc2)C1.O=C(O)C(F)(F)F` (centres undefined) are 100%, 75% and 54%.
On to `CS(=O)(=O)c1ccc(CNCc2ccc(-c3cccc(-c4nc5cc(F)ccc5[nH]4)c3)cc2)cc1.O=C(O)C(F)(F)F`, for which the Inhibition in the assay on Plasmodium falciparum [1] stood at 100%; with Plasmodium falciparum [2], 74%; in the assay with HepG2, 33%.
In the case of `CC1(C)N=C(N)N=C(N)N1c1ccc(Br)cc1.Cl`, the values for the Inhibition with Plasmodium falciparum [1], in the assay on Plasmodium falciparum [2] and in the assay on HepG2 were 94%, 4% and 52%, respectively.
For the compound `O=C(Nc1cccc(CN2CCCN(Cc3ccc(O)cc3)CC2)c1)c1ccc2ccccc2c1.O=C(O)C(F)(F)F`, the figures for the Inhibition in the assay with Plasmodium falciparum [1], with Plasmodium falciparum [2] and with HepG2 were 100%, 78% and 20%, respectively.
Take `CCOc1ccc2[nH]c(C)cc(=NN=Cc3ccncc3)c2c1`: the Inhibition with Plasmodium falciparum [1] was 99%; in the assay with Plasmodium falciparum [2], 78%; in the assay on HepG2 it was 8%.
For `COc1cccc(Nc2nc(C)cc(NC3CCN(Cc4ccccc4)CC3)n2)c1`, the Inhibition with Plasmodium falciparum [1] was determined as 100%; with Plasmodium falciparum [2], 46%; in the assay with HepG2 it was 15%.
Regarding `CCOC(=O)c1ccc(OCCCCCCOc2ccc(Br)cc2)cc1`, the Inhibition with Plasmodium falciparum [1] turned out to be 98%; in the assay on Plasmodium falciparum [2], 0%; in the assay on HepG2, 12%.
`CCOc1ccc2c(c1)N(C(=O)C=Cc1ccccc1)C(C)(C)c1ssc(=S)c1-2`: the Inhibition in the assay on Plasmodium falciparum [1] was 83%; with Plasmodium falciparum [2], 77%; in the assay on HepG2, 3%.
For `CCc1ccc(C2CCN(CCCCNC(=O)c3ccc(-c4ccc(Cl)cc4)cc3)CC2)c(O)c1` the same measures were 100%, 99% and 48%.
For `COc1ccccc1C1CCN(C2CCC(NC(=O)/C=C/c3cccc(Cl)c3F)CC2)CC1` (centres undefined), the Inhibition in the assay with Plasmodium falciparum [1] came out at 96%; with Plasmodium falciparum [2], 19%; with HepG2, 50%.
`CC(C)(C)C(=O)Nc1ccccc1Oc1ccc(Cl)cc1`: the figures for the Inhibition in the assay on Plasmodium falciparum [1], in the assay with Plasmodium falciparum [2] and in the assay on HepG2 were 92%, 96% and 54%, respectively.
As to `O=C(Cn1c(CCc2cccc(F)c2F)cc(=O)c2ccccc21)N(CCN1CCCC1)Cc1ccc(-c2ccc(C(F)(F)F)cc2)cc1.O=C(O)C(O)C(O)C(=O)O`, the Inhibition in the assay with Plasmodium falciparum [1] is 99%; in the assay on Plasmodium falciparum [2], 57%; with HepG2 it was 89%.
In the case of `O=C(Cn1c(CCc2cccc(F)c2F)cc(=O)c2ccccc21)N(Cc1ccc(-c2ccc(C(F)(F)F)cc2)cc1)C1CCN(CCN2CCOCC2)CC1.O=C(O)C(O)C(O)C(=O)O`, the Inhibition in the assay on Plasmodium falciparum [1] is 100%; in the assay on Plasmodium falciparum [2], 41%; with HepG2 it was 53%.
For `O=C(Nc1ccc(Cn2ncc(N3CCCNCC3)c(Cl)c2=O)cc1)Nc1ccc(C(F)(F)F)cc1.O=C(O)C(F)(F)F` the same measures were 90%, 58% and 12%.
For the compound `COc1ccc2nccc(NC(=O)N3CCC(NCc4cc5c(F)ccc(F)c5[nH]4)CC3)c2n1.O=C(O)C(=O)O`, the Inhibition in the assay on Plasmodium falciparum [1] is listed as 99%; in the assay on Plasmodium falciparum [2], 40%; with HepG2 it was 6%.
`O=C(O)C(F)(F)F.O=S(=O)(NC1CCN(c2ccnc3ccccc23)C1)c1ccc(OC(F)(F)F)cc1` (centres undefined): the Inhibition is 88% in the assay on Plasmodium falciparum [1], 0% in the assay with Plasmodium falciparum [2] and 34% in the assay on HepG2.
For `N#Cc1cccc(Nc2nccc(NCC(O)c3ccc(C(F)(F)F)cc3)n2)c1` (centres undefined) the same measures were 100%, 98% and 23%.
In the same order, the values of `CCn1ccc2c(N3CCCS3(=O)=O)cc(C(=O)N[C@@H](Cc3ccccc3)[C@H](O)CNC(C)(C)CCCC(C)C)cc21` are 97%, 98% and 8%.
